From PubChem BioAssay AID624202 (National Center for Advancing Translational Sciences (NCATS), 2012)
About 4,000 (1.1%) of roughly 380,000 compounds were called active. Not shown: some 3% with an inconclusive outcome. Calls come from the whole dose curve; as a rule, active = well fitted activation curve with a large enough effect; inconclusive = small, poorly fitted or top-dose-only effect; inactive = no such curve, though single readings can be large or run the other way. What follows is part of a selection rich in actives, with near analogues and random picks from the rest. Where a call stands in place of a potency, no number is given.

assay: qHTS Assay to Identify Small Molecule Activators of BRCA1 Expression; conditions: MCF7-BRCA1-FFLuc reporter, luminescence, 48 h; series mostly up to 46.1 µM; note: nearly all actives have a fitted effect of over 80% in size
Outline: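 Activators of BRCA1 expression were detected as increased firefly luciferase luminescence in engineered MCF7 cells after 48 h compound incubation. Signals were scaled to genistein 10 microM as full activation.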
Potency is the fitted concentration of half-maximal effect.

Structure (SMILES)	Potency
Cc1ccc(C(=O)OC(C)CN2CCOCC2)cc1 (stereo not given)	inactive
O=C(Cn1nc(CNc2ccc(Cl)cc2)[n+]2c1CCCCC2)c1ccc(Cl)cc1	inactive
COC(=O)c1sccc1N/N=C(\C)c1ccc(F)c(Cl)c1	inactive
O=C(CCn1c(=O)c2ccccc2n(Cc2ccc(Cl)cc2)c1=O)NCc1ccc2c(c1)OCO2	inactive
C/C(=N\NC(=O)c1ccc2ccccc2c1)c1cccnc1	10 µM (active)
Cc1cc(F)ccc1NS(=O)(=O)c1ccc(-n2cccn2)cc1	inactive
O=C(c1cccc(Cl)c1)N1CCN(CCc2ccncc2)CC1	inactive
COc1ccc(/C=C/C(=O)Nc2ccc(C34CC5CC(CC(O)(C5)C3)C4)cc2)cc1OC	inactive
Cc1cccc(N2O[C@H]3C=CC2CCCC3)n1	inactive
Cc1ccc(CNS(=O)(=O)c2ccc(C(=O)N(C)C)s2)cc1	inactive
Cc1nc(-c2ccccc2)sc1C(=O)/C=C/N(C)C	11.2 µM (active)
O=C(Nc1ccccc1)c1ccc2c(c1)OCCCO2	12.6 µM (active)
COc1cc(OC)cc(-c2nc3nc(C)c(CCC(=O)Nc4ccccc4)c(C)n3n2)c1	inactive
COc1ccc(OCc2n[nH]c(=S)n2N)cc1	inactive
O=C(COc1ccc(Cl)cc1)NCCC1=CCCCC1	inactive
CCN(CC)S(=O)(=O)c1ccc(C(=O)N=c2sc3cccc(OC)c3n2C)cc1	inactive
Cn1cc([N+](=O)[O-])c(C(=O)Nc2ccc3c(c2)OCCO3)n1	inactive
Nc1ccc(N=Nc2ccccc2Cl)c(N)n1	3.55 µM (active)
O=C1O/C(=C\c2ccc(O)cc2)C(O)=C1c1ccc(O)cc1	inactive
Cc1cc(/C=C2/SC(=O)N(CC(=O)N3CCCC3)C2=O)ccc1N1CCOCC1	inactive
COc1cccc(NC(=O)CSc2cc(=O)n(C)c3ccc(Cl)cc23)c1	inactive
Cc1ccccc1CSc1nnc(CCCCCNC(=O)OC(C)(C)C)o1	inactive
Cc1ccccc1CNC(=O)c1ccc(NC(=O)N2CCCCc3ccccc32)cc1	inactive
COc1ccc(C(=O)NCc2nnc(SCC(=O)Nc3cccc(OC)c3)o2)cc1	inactive
CCc1cccc(NC(=O)Cn2nc(CC)n3c(cc4cc(C)ccc43)c2=O)c1	inactive
CCOC(=O)CNc1nc(Cl)nc(Nc2ccc(OC)cc2OC)n1	inactive
O=C(NCC1CCCO1)c1cc2c(s1)CCCC2 (stereo not given)	5.62 µM (active)

Structure (SMILES)	Potency
O=C(Cn1ncc(N2CCCC2)c(Br)c1=O)c1ccc(Cl)cc1	1.41 µM (active)
COc1cc(OC)c(N(C)C(=O)c2cc3c(=O)oc4ccccc4c3s2)cc1Cl	inactive
COCCn1c(SCC(=O)c2cc(C)ccc2C)nc2cc(C(=O)NC3CCCC3)ccc2c1=O	inactive
COc1ccc(CCNC(=O)CCCn2c(=O)c3ccccc3n(Cc3ccc(C)cc3)c2=O)cc1OC	inactive
S=C(NCc1ccco1)Nc1ccc2c(c1)OCCO2	inactive
C(=Nc1ccc(/C=C/c2ccnc3ccccc23)cc1)c1cc2c3c(c1)CCCN3CCC2	inactive
Cc1cccc(OCC(O)Cn2c(=N)n(CCN3CCOCC3)c3ccccc32)c1 (stereo not given)	inactive
COc1cccc(C(=O)c2sc3nc(-c4ccccc4)cc(C(F)(F)F)c3c2N)c1	inactive
O=C(N/N=C/c1cccc([N+](=O)[O-])c1)C1CC(=O)N(c2ccc(Br)cc2)C1 (stereo not given)	inactive
CCCCCCCNc1ccc(/C=C/c2ccnc3ccccc23)cc1	inactive
CCOc1ccc(S(=O)(=O)N(CC(=O)NCCSCc2ccc(C)cc2)c2ccccc2)cc1	inactive
S=C(Nc1cccc(Cl)c1)Nc1ccc2c(c1)OCCO2	11.2 µM (active)
CC(=O)c1cc2c(cc1N)OCO2	inactive
Nc1[nH][nH]c(=O)c1N=Nc1ccc2c(c1)OCO2	12.6 µM (active)
Fc1cccc(Cl)c1CSc1ccc(-c2ccco2)nn1	3.55 µM (active)
CC(OC(=O)CNC(=O)c1ccc(Cl)c([N+](=O)[O-])c1)C(=O)NCc1ccco1 (stereo not given)	inactive
O=C1N(Cc2ccccc2)c2ccc(Cl)cc2C1(O)c1c[nH]c2ccccc12 (stereo not given)	inactive
CSc1ccc(CNC(=O)c2ccc(NC(=O)C3=CSCCO3)cc2)cc1	inactive
CCCN1CN=C(NS(=O)(=O)c2ccc(NC(C)=O)cc2)NC1	inactive
COc1cc(-c2nnc(NC(=O)C3=COCCO3)o2)cc(OC)c1OC	inactive
COc1cc(/C=C2\Oc3ccc(C#Cc4ccc(O)cc4)cc3C2=O)cc(OC)c1	inactive
COc1ccc2cc(-c3nc(Cl)c4c5c(sc4n3)CC(C)CC5)c(=O)oc2c1 (stereo not given)	inactive
COc1ccc(-c2noc(-c3cccc(OC)c3OC)n2)cc1OC	3.98 µM (active)
O=C(Cc1c[nH]c2ccccc12)N/N=C/c1cccc(F)c1	inactive
CCN(CC)C(=O)c1nc[nH]c1C(=O)N(C)Cc1ccccc1	inactive
CN(C)S(=O)(=O)c1cc(C(=O)Nc2ccn(C)n2)c(Cl)cc1Cl	inactive
CCCCCC(=O)Nc1ccc(-c2cn3cccnc3n2)cc1	inactive

Structure (SMILES)	Potency
CCN(CC)C(=O)C1=C(C)N(Cc2ccc(OC)cc2)C(=O)C(CC(=O)NCc2ccco2)C1 (stereo not given)	inactive
CN(CCOc1ccc(CC2SC(=O)NC2=O)cc1)c1ccccn1 (stereo not given)	inactive
O=c1cc(COc2cccc(C(F)(F)F)c2)nc2sc3c(n12)CCCC3	inactive
Cc1oc2c(c1C(=O)Nc1ccc(F)c(F)c1)C1=NCCN1C=N2	inactive
CCCN(CCC)C(=O)Cn1c(=O)n(-c2ccc(Cl)cc2)c(=O)c2c3c(sc21)CCCCC3	inactive
COc1ccc(NC(=O)Nc2ccc3nsnc3c2)cc1	2.51 µM (active)
COc1ccc(C2=NN(C(=O)CSc3nc(=O)n4ccc(C)cc4n3)C(c3ccc(C)cc3)C2)cc1 (stereo not given)	inactive
Cc1ccc(/C=N/NC(=O)CSc2nc3ccccc3o2)cc1	11.2 µM (active)
COc1ccc(Nc2ncc(C(=O)N3CCN(c4ccccc4OC)CC3)c3ccccc23)cc1	inactive
Cc1cc(C(=O)COc2ccccc2Cl)c(C)n1C1CC1	12.6 µM (active)
Nc1nc(SCc2cccc(Br)c2)n[nH]1	inactive
Cc1ccc(Cl)cc1N1CCN(C(=O)CN2C(=O)COc3ccc(S(=O)(=O)N4CCOCC4)cc32)CC1	inactive
Cc1ccc(NC(=S)NC(NC(=O)Cc2cccc3ccccc23)C(Cl)(Cl)Cl)cc1 (stereo not given)	inactive
CNCCCOc1cc2nc(N3CCCN(C)CC3)nc(NC3CCN(C)CC3)c2cc1OC	inactive
CCOC(=O)c1cccc(NS(=O)(=O)c2cn(C)c(C)n2)c1	inactive
COc1cccc(CNC(=O)c2cc(=O)[nH]c3ccc(S(=O)(=O)N4CCCCC4)cc23)c1	inactive
O=C(CSCc1cccs1)N1CCCC1	12.6 µM (active)
COc1ccccc1CNc1nccn(-c2ccc(F)cc2)c1=O	inactive
O=C(C1CCCN(S(=O)(=O)c2cccc3nonc23)C1)N1CCN(c2ccccc2F)CC1 (stereo not given)	inactive
CN(C)CCCn1c(-c2ccc(Cl)cc2)csc1=Nc1ccccc1	inactive
COc1ccc2[nH]c3c(c2c1)CCN(C(=O)CCC1CCCC1)C3c1ccc(F)cc1 (stereo not given)	inactive
N#Cc1nc(/C=C/c2ccc(F)cc2)oc1NCc1ccc(F)cc1	inactive
O=C(Nc1ccc2c(c1)OCCO2)C(C1CC1)N1CCC(Cc2ccccc2)CC1 (stereo not given)	inactive
CCc1ccc(OCCCn2c(CCCNC(=O)C3CCCCC3)nc3ccccc32)cc1	inactive
CCc1ccc(NC(=O)Nc2ccncc2)cc1	10 µM (active)
CCOC(=O)c1oc2ccc(S(=O)(=O)n3nc(-c4ccccc4OC)cc3N)cc2c1C	inactive
Cc1ccc(NC(=O)CSCC(=O)NC2CCCCC2)cc1	inactive

Structure (SMILES)	Potency
O=C(c1cc(COc2cccc(C(F)(F)F)c2)on1)N1CCSCC1	inactive
CC(C)(C)C(=O)Nc1cccc(-c2ccc[nH]2)n1	inactive
CN(C)C1=C2C=CC=CC2/C(=C2/C=Cc3ccccc32)C=C1 (stereo not given)	inactive
O=C(Nc1cccc(Cl)c1N1CCOCC1)c1ccc2c(c1)OCCO2	inactive
Cc1ccc(OCC(=O)OCc2cc(=O)n3nc(C4CC4)sc3n2)cc1	inactive
CCOC(=O)Cn1c(=O)n(-c2ccccc2OC)c2nc(-c3cccc(F)c3)nc(C(N)=O)c21	inactive
Cc1c(CCO)sc[n+]1CC(=O)c1ccc2ccccc2c1	inactive
Cc1cc(C)c2nc(N3CCC(C(=O)NCCN4CCOCC4)CC3)sc2c1	inactive
Cc1ccc(C(=O)O/N=C(\N)c2ccccn2)cc1Cl	inactive
CCCCCCOC(=O)NCC(O)c1ccccc1 (stereo not given)	2.82 µM (active)
N#CC(=C1SC=CS1)c1nc(-c2ccccc2)cs1	inactive
CCS(=O)(=O)N1CCc2cc(C(=O)NCc3ccc(C)cc3)ccc21	inactive
Cc1sc(NC(=O)C2=COCCO2)c(C#N)c1C	12.6 µM (active)
CN(C)CCN(C(=O)C1=COCCO1)c1nc2ccc(Cl)cc2s1	12.6 µM (active)
Cc1oc2ncn(CC(C)C)c(=O)c2c1C(=O)N1CCN(c2ccccc2F)CC1	inactive
Cc1ccc(C)c(NC(=S)NNC(=S)Nc2ccc(C(C)C)cc2)c1	inactive
Cc1ccc(-c2cc(-c3coc4ccccc4c3=O)c3c(n2)-c2cc(Cl)ccc2OC3)cc1	inactive
C/C(=N\NC(=S)NC1CCCCC1)c1ccc(C)o1	inactive
COc1ccc(Cn2c(C(=O)O)c(CNCCc3cccs3)c3ccc(OC)cc32)cc1	inactive
CCN=C1S/C(=C\c2cc(Br)ccc2OCC(=O)OCC)C(=O)N1CC	inactive
CCOc1ccc(N2CC(C(=O)NCc3ccccn3)CC2=O)cc1 (stereo not given)	inactive
COc1ccc(-c2cc(NCc3ccc(F)cc3)n3cnnc3n2)cc1	inactive
CCCCCn1c(=O)[nH]c2cc(C(=O)Nc3ccc(F)cc3)ccc2c1=O	inactive
Cc1ccc(-c2nnc(SCc3ccccc3C)o2)cc1	11.2 µM (active)
